Here are results for 33 compounds from PubChem BioAssay (EPA / NIEHS).

Some compounds were tested as several samples or in several runs, with calls that do not always agree. Active and inactive are the calls of the source. How the source made its calls: active means hit-call score of the fitted dose curve at least 0.9, where 1 is the maximum; inactive means score below 0.9.

Read-out in one assay: not listed separately
Description: BSK_3C_SRB: Viability Assessment in the BioMAP Diversity Plus: 3C Assay (AID 2283023).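 Further: cells read 24 h after compound dosing; fitted both ways against DMSO so a hit may be signal rise or drop.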 The note with it: primary human endothelial cells (HUVEC). The essentials: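 Cells were dosed with chemical, cultured 24 h, fixed with 10% TCA, stained with 0.1% SRB and read at 560 nm. Human umbilical vein endothelium was used; DMSO served as negative control and baseline.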
In the case of `C=CC(Cl)CCl` (stereo not given), the result was inactive.
The AC50 is the concentration giving half of the maximal activity seen. In the case of `CCOP(=O)(OCC)OC(=CCl)c1ccc(Cl)cc1Cl`, the AC50 is 29 µM (active).
In the case of `COc1ccccc1N`, the outcome was inactive.
As to `CCN(CC)C(=O)C(Cl)=C(C)OP(=O)(OC)OC`, the result was inactive.
The same measure, in the same setting: in the case of `CC(C=O)Cc1ccc2c(c1)OCO2` (stereo not given) it was “inactive”; in that of `OCCN(CCO)CCO`, “inactive”.
`[Cl][Sn]([c]1ccccc1)([c]1ccccc1)[c]1ccccc1`: the AC50 was 0.188 µM (active).
The same measure, in the same setting: as for `C#CCOC(=O)/C=C(C)/C=C/CC(C)CCCC(C)C` (stereo not given), the figure is 32.1 µM (active).
For the compound `CN(C)C(=S)S`, the result was inactive.
As for `CC(C)=CC1C(C(=O)OCc2cccc(Oc3ccccc3)c2)C1(C)C` (stereo not given), the AC50 was 26.7 µM (active).
Same read-out and setting: as for `CCOP(=S)(OCC)OP(=S)(OCC)OCC`, the figure is 26.6 µM (active); as for `O=S(=O)(c1ccc(Cl)cc1)c1cc(Cl)c(Cl)cc1Cl`, 5.42 µM (active).
With `Cc1cc(C)cc(C)c1`, the outcome was inactive.

Read-out in the next assay: Matrix Metallopeptidase 1 (MMP1), MMP1 (gene 4312)
Description: BSK_BE3C_MMP1: BioMAP Diversity Plus: BE3C Assay for Matrix Metallopeptidase 1 (MMP1) Biomarker Activity (AID 2283024). The conditions noted are these: primary human bronchial epithelial cells; actives raise or lower the signal. The essentials:
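Human primary bronchial epithelial cells (BE3C system) dosed for 24 h; MMP-1 quantified by ELISA. Bidirectional fit against DMSO; cytotoxicity tracked in parallel cultures by SRB total-protein staining.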
As for `Cc1ccc2nc3sc(=O)sc3nc2c1`, the outcome was inactive.
The same measure, in the same setting: in the case of `OC(Cc1ccccc1Cl)(Cn1cncn1)C1(Cl)CC1` (stereo not given) it was “inactive”.
With `Cc1ccccc1OP(=O)(Oc1ccccc1)Oc1ccccc1`, the AC50 was 6.66 µM (active).
In the case of `O=[N+]([O-])c1cccc2ccccc12`, the result was inactive.
Same read-out and setting: as for `Oc1c(Cl)cc(Cl)cc1Cl`, the entry is “inactive”; as for `CCOC(=O)CCN(SN(C)C(=O)Oc1cccc2c1OC(C)(C)C2)C(C)C`, “inactive”.
The same measure, in the same setting: in the case of `OC(Cc1ccccc1Cl)(Cn1[nH]cnc1=S)C1(Cl)CC1` (stereo not given) it was “inactive”; in that of `CCOP(=O)(OCC)SCCSCC`, “inactive”.
In the case of `N#CCCC(Br)(C#N)CBr` (stereo not given), the AC50 is 20 µM (active).
Turning to `Cc1cc(C(C)(C)c2ccc(O)c(C)c2)ccc1O`, the outcome was inactive.
Same read-out and setting: in the case of `O=C(O)COc1cc(Cl)c(Cl)cc1Cl` it was “inactive”; in that of `O=[N+]([O-])c1ccc(Nc2ccccc2)cc1`, “inactive”.
For the compound `Cc1ccccc1OP(=O)(Oc1ccccc1C)Oc1ccccc1C`, the AC50 is 5.4 µM (active).
With `CCOC(=O)C(SP(=S)(OC)OC)c1ccccc1` (stereo not given), the result was inactive.
The same measure, in the same setting: in the case of `CC(C)(C)c1cc([N+](=O)[O-])cc(C(C)(C)C)c1O` it was “inactive”.
As to `CC1(C)[C@H](C(=O)O[C@H](C#N)c2cccc(Oc3ccccc3)c2)[C@@H]1/C=C(\Cl)C(F)(F)F`, the AC50 is 0.0142 µM (active) and the result was inactive.
Turning to `c1ccc(-c2cccc(-c3ccccc3)c2)cc1`, the AC50 was 0.136 µM (active).
With `Cc1ccc(OP(=O)(Oc2ccc(C)cc2C)Oc2ccc(C)cc2C)c(C)c1`, the outcome was inactive.
On the same count and under the same terms, as for `CC(C)(C)c1ccccc1O`, the entry is “inactive”.
Turning to `O=S(=O)(C(Cl)(Cl)Cl)C(Cl)(Cl)Cl`, the AC50 is 7.31 µM (active).
For the compound `C=CC(Cl)CCl` (stereo not given), the result was inactive.
The same measure, in the same setting: in the case of `CCOP(=O)(OCC)OC(=CCl)c1ccc(Cl)cc1Cl` it was “inactive”; in that of `COc1ccccc1N`, “inactive”.
Same read-out and setting: as for `CCN(CC)C(=O)C(Cl)=C(C)OP(=O)(OC)OC`, the entry is “inactive”; as for `CC(C=O)Cc1ccc2c(c1)OCO2` (stereo not given), “inactive”.
On the same count and under the same terms, in the case of `OCCN(CCO)CCO` it was “inactive”.
Regarding `[Cl][Sn]([c]1ccccc1)([c]1ccccc1)[c]1ccccc1`, the half-maximal activity concentration (AC50) was 0.36 µM (active).
As to `C#CCOC(=O)/C=C(C)/C=C/CC(C)CCCC(C)C` (stereo not given), the outcome was inactive.
With `CN(C)C(=S)S`, the AC50 was 13.2 µM (active).
As for `CC(C)=CC1C(C(=O)OCc2cccc(Oc3ccccc3)c2)C1(C)C` (stereo not given), the result was inactive.
Same read-out and setting: as for `CCOP(=S)(OCC)OP(=S)(OCC)OCC`, the entry is “inactive”; as for `O=S(=O)(c1ccc(Cl)cc1)c1cc(Cl)c(Cl)cc1Cl`, “inactive”.
Same read-out and setting: as for `Cc1cc(C)cc(C)c1`, the entry is “inactive”.

Read-out in a further assay: not listed separately
The assay can be described thus: BSK_3C_Vis: BioMAP Diversity Plus: 3C Assay for Morphology Visualization (AID 2283025).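 Further: fitted both ways so gain or loss versus DMSO counts.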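 On AC50: light microscopy image of cell morphology used as background control.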 The conditions noted are these: primary human endothelial cells (HUVEC). In short, it runs like this: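 Human umbilical vein endothelial cell morphology was inspected by light microscopy 24 h after chemical dosing; scored bidirectionally relative to DMSO.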
With `Cc1ccc2nc3sc(=O)sc3nc2c1`, the AC50 was 9.8 µM (active).
Turning to `OC(Cc1ccccc1Cl)(Cn1cncn1)C1(Cl)CC1` (stereo not given), the outcome was inactive.
For `Cc1ccccc1OP(=O)(Oc1ccccc1)Oc1ccccc1`, the AC50 was 11.6 µM (active).
Turning to `O=[N+]([O-])c1cccc2ccccc12`, the result was inactive.
Take `Oc1c(Cl)cc(Cl)cc1Cl`: the outcome was inactive.
Take `CCOC(=O)CCN(SN(C)C(=O)Oc1cccc2c1OC(C)(C)C2)C(C)C`: the AC50 was 20 µM (active).
As to `OC(Cc1ccccc1Cl)(Cn1[nH]cnc1=S)C1(Cl)CC1` (stereo not given), the result was inactive.
With `CCOP(=O)(OCC)SCCSCC`, the outcome was inactive.
For the compound `N#CCCC(Br)(C#N)CBr` (stereo not given), the AC50 was 5.04 µM (active).
For `Cc1cc(C(C)(C)c2ccc(O)c(C)c2)ccc1O`, the AC50 is 18.7 µM (active).
Turning to `O=C(O)COc1cc(Cl)c(Cl)cc1Cl`, the result was inactive.
The same measure, in the same setting: in the case of `O=[N+]([O-])c1ccc(Nc2ccccc2)cc1` it was “inactive”.
As for `Cc1ccccc1OP(=O)(Oc1ccccc1C)Oc1ccccc1C`, the AC50 is 12.5 µM (active).
As to `CCOC(=O)C(SP(=S)(OC)OC)c1ccccc1` (stereo not given), the AC50 is 37.5 µM (active).
On to `CC(C)(C)c1cc([N+](=O)[O-])cc(C(C)(C)C)c1O`, for which the result was inactive.
The same measure, in the same setting: in the case of `CC1(C)[C@H](C(=O)O[C@H](C#N)c2cccc(Oc3ccccc3)c2)[C@@H]1/C=C(\Cl)C(F)(F)F` it was “inactive”.
For `c1ccc(-c2cccc(-c3ccccc3)c2)cc1`, the AC50 is 13 µM (active).
Regarding `Cc1ccc(OP(=O)(Oc2ccc(C)cc2C)Oc2ccc(C)cc2C)c(C)c1`, the outcome was inactive.
On the same count and under the same terms, in the case of `CC(C)(C)c1ccccc1O` it was “inactive”.
`O=S(=O)(C(Cl)(Cl)Cl)C(Cl)(Cl)Cl`: the AC50 is 4.25 µM (active).
In the case of `C=CC(Cl)CCl` (stereo not given), the outcome was inactive.
With `CCOP(=O)(OCC)OC(=CCl)c1ccc(Cl)cc1Cl`, the AC50 was 37.4 µM (active).
Regarding `COc1ccccc1N`, the outcome was inactive.
On the same count and under the same terms, in the case of `CCN(CC)C(=O)C(Cl)=C(C)OP(=O)(OC)OC` it was “inactive”; in that of `CC(C=O)Cc1ccc2c(c1)OCO2` (stereo not given), “inactive”; in that of `OCCN(CCO)CCO`, “inactive”.
As for `[Cl][Sn]([c]1ccccc1)([c]1ccccc1)[c]1ccccc1`, the AC50 was 0.176 µM (active).
The same measure, in the same setting: in the case of `C#CCOC(=O)/C=C(C)/C=C/CC(C)CCCC(C)C` (stereo not given) it was 39.8 µM (active).
Turning to `CN(C)C(=S)S`, the result was inactive.
As for `CC(C)=CC1C(C(=O)OCc2cccc(Oc3ccccc3)c2)C1(C)C` (stereo not given), the AC50 was 37.6 µM (active).
Still for that read-out and setting: as for `CCOP(=S)(OCC)OP(=S)(OCC)OCC`, the figure is 37.5 µM (active); as for `O=S(=O)(c1ccc(Cl)cc1)c1cc(Cl)c(Cl)cc1Cl`, 13.6 µM (active).
In the case of `Cc1cc(C)cc(C)c1`, the result was inactive.
